Assay [1] deals with Serine/threonine-protein kinase MARK2 (Homo sapiens) (UniProt Q7KZI7). The settings on record: at 1 µM.
Assay [2] addresses PAS domain-containing serine/threonine-protein kinase (Homo sapiens) (UniProt Q96RG2). The settings on record: at 0.1 µM.
For assay [3] the target is unchanged. The settings on record: at 1 µM.
Assay [4] has as its target Phosphorylase b kinase gamma catalytic chain, skeletal muscle/heart isoform (Homo sapiens) (UniProt Q16816). The settings on record: at 0.1 µM.
The target is the same in assay [5]. The settings on record: at 1 µM.
Assay [6] has as its target T1, Phosphorylase b kinase gamma catalytic chain, liver/testis isoform (Homo sapiens) (UniProt P15735).
T1 sequence (whole entry): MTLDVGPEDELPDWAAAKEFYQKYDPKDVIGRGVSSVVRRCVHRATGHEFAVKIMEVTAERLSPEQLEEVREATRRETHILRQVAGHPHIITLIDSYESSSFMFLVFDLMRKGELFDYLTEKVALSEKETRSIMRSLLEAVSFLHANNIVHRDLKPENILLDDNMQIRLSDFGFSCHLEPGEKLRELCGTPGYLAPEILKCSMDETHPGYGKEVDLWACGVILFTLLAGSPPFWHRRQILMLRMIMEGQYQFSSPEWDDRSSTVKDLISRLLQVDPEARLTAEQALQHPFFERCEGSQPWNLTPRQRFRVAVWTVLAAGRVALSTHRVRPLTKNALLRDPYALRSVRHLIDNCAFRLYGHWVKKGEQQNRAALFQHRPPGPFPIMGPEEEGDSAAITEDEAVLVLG
The settings on record: at 0.1 µM.

Assay [7] deals with T1, Phosphorylase b kinase gamma catalytic chain, liver/testis isoform (Homo sapiens). The settings on record: at 1 µM.
Assay [8] deals with Serine/threonine-protein kinase pim-1 (Homo sapiens) (UniProt P11309). The settings on record: at 0.1 µM.
Sequence of Serine/threonine-protein kinase pim-1 (Homo sapiens) (P11309 whole entry, looked up): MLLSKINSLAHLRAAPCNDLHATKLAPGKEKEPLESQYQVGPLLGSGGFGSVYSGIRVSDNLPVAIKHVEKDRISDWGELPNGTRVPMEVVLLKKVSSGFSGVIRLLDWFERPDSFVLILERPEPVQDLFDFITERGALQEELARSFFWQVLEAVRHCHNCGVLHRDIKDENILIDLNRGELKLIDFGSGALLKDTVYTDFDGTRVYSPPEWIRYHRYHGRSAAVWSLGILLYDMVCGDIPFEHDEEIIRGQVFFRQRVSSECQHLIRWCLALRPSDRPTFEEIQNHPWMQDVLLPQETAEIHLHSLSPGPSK
Assay [9] shares this target. The settings on record: at 1 µM.
Assay [10] addresses Serine/threonine-protein kinase pim-2 (Homo sapiens) (UniProt Q9P1W9). The settings on record: at 0.1 µM.
For assay [11] the target is unchanged. The settings on record: at 1 µM.
Assay [12] has as its target Serine/threonine-protein kinase pim-3 (Homo sapiens) (UniProt Q86V86). The settings on record: at 0.1 µM.
The target is the same in assay [13]. The settings on record: at 1 µM.
Assay [14] deals with T2, MAP kinase-activated protein kinase 5 (Homo sapiens) (UniProt Q8IW41).
T2 sequence (whole entry): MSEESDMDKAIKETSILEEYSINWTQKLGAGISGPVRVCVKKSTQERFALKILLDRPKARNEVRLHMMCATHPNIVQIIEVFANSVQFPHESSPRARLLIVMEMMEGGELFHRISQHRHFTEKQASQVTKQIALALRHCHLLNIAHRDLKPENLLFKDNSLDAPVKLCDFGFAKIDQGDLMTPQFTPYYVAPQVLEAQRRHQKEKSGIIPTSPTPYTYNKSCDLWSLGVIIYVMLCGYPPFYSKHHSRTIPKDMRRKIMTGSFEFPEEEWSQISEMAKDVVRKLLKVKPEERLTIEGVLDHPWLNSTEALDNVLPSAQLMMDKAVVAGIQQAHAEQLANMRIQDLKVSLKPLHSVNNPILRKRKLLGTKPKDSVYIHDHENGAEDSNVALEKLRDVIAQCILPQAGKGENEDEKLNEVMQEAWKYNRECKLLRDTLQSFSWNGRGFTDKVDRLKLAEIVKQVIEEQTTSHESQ
The settings on record: at 0.1 µM.

The target of assay [15] is T2, MAP kinase-activated protein kinase 5 (Homo sapiens). The settings on record: at 1 µM.
Assay [16] addresses Serine/threonine-protein kinase SIK1 (Homo sapiens) (UniProt P57059). The settings on record: at 0.1 µM.
For assay [17] the target is unchanged. The settings on record: at 1 µM.
Assay [18] has as its target Serine/threonine-protein kinase SIK2 (Homo sapiens) (UniProt Q9H0K1). The settings on record: at 0.1 µM.
For assay [19] the target is unchanged. The settings on record: at 1 µM.
In assay [20] the target is T3, Serine/threonine-protein kinase TBK1 (Homo sapiens) (UniProt Q9UHD2).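 Note: values are the mean TBK1 inhibition, taken from the GSK PKIS screening data.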
T3 sequence (whole entry): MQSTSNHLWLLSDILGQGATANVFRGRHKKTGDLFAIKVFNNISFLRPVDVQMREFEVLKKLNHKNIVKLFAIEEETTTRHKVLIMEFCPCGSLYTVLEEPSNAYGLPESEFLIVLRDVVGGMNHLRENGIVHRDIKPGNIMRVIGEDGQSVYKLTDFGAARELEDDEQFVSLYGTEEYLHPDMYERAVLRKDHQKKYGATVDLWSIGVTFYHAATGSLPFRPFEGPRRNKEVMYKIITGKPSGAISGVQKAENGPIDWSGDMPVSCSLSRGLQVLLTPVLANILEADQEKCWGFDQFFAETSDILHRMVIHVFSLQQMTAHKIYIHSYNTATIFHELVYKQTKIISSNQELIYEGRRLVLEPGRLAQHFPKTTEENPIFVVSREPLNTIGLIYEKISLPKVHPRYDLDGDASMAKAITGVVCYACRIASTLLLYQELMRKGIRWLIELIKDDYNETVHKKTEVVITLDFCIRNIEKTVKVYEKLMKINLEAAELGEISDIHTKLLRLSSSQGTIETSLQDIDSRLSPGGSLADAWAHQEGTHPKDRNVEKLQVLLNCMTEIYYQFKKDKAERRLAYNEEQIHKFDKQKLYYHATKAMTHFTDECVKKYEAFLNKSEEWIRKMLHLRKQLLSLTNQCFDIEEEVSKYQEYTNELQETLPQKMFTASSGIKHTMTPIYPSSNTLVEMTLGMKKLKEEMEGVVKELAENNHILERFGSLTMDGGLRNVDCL
The settings on record: at 0.1 µM.

Structures are written as SMILES.

Sequence of Serine/threonine-protein kinase MARK2 (Homo sapiens) (Q7KZI7 whole entry, the tested form may be a part): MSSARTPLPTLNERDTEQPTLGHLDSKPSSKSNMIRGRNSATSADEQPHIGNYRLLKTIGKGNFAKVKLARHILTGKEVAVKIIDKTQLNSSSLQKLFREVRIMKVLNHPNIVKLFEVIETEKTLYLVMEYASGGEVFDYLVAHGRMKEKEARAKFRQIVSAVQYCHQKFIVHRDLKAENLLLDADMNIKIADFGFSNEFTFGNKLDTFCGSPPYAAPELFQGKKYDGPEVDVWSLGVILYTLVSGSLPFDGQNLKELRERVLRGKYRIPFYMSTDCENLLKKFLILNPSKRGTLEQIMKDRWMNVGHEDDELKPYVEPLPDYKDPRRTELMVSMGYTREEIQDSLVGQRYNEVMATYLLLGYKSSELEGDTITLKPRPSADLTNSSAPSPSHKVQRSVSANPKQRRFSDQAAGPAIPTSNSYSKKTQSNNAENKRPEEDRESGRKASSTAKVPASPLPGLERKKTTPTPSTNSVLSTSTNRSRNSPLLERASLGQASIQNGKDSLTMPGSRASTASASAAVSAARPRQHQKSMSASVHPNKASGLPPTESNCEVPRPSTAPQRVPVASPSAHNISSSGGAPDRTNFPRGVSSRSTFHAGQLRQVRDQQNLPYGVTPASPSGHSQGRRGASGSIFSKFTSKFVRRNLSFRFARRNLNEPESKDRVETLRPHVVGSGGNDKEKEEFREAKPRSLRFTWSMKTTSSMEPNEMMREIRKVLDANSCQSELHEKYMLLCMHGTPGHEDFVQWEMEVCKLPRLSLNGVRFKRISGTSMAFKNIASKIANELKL
Sequence of Phosphorylase b kinase gamma catalytic chain, skeletal muscle/heart isoform (Homo sapiens) (Q16816 whole entry, looked up, canonical isoform): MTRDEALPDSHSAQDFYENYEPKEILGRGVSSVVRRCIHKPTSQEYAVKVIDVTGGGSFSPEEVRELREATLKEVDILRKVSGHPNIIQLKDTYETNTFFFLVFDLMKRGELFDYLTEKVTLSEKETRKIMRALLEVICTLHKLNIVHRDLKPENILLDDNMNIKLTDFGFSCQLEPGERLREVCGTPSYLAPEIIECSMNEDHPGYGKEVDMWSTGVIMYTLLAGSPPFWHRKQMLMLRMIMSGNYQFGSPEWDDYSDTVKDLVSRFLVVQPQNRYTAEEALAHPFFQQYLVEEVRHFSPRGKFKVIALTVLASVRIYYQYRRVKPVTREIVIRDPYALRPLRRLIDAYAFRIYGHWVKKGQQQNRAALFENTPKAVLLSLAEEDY
Sequence of Serine/threonine-protein kinase SIK2 (Homo sapiens) (Q9H0K1 whole entry, looked up): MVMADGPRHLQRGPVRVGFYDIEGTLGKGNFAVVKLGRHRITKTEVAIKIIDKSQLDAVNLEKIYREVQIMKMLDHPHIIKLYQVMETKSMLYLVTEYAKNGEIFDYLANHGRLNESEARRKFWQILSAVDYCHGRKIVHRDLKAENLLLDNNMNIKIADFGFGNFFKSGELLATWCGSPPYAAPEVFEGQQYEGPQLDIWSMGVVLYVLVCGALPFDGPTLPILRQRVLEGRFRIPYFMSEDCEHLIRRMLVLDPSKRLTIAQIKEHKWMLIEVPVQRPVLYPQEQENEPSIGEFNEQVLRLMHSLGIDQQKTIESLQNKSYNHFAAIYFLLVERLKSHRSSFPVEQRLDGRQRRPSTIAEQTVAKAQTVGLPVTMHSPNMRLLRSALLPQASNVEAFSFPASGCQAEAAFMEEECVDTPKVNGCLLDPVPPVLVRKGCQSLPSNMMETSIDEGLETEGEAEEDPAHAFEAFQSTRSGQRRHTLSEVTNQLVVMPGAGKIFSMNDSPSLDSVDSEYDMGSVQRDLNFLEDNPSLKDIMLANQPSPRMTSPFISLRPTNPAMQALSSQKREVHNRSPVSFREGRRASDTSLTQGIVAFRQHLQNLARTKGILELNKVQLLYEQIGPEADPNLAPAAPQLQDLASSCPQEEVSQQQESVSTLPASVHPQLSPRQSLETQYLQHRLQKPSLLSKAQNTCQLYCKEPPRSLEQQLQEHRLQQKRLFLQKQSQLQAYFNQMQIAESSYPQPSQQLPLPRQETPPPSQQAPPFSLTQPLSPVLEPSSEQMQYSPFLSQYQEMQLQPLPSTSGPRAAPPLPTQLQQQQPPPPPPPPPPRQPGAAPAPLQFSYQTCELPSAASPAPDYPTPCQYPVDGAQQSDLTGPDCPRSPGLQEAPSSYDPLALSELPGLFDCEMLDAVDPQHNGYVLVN
Sequence of Serine/threonine-protein kinase pim-2 (Homo sapiens) (Q9P1W9 whole entry, looked up): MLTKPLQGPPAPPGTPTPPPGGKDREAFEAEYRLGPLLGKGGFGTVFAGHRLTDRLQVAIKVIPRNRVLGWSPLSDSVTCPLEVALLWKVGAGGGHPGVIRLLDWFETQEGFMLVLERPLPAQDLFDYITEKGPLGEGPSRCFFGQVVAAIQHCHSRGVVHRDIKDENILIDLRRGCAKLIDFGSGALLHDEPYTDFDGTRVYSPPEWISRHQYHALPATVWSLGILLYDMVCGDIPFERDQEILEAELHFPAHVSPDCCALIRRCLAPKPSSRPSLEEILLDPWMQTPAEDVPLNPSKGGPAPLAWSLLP
Sequence of Serine/threonine-protein kinase SIK1 (Homo sapiens) (P57059 whole entry): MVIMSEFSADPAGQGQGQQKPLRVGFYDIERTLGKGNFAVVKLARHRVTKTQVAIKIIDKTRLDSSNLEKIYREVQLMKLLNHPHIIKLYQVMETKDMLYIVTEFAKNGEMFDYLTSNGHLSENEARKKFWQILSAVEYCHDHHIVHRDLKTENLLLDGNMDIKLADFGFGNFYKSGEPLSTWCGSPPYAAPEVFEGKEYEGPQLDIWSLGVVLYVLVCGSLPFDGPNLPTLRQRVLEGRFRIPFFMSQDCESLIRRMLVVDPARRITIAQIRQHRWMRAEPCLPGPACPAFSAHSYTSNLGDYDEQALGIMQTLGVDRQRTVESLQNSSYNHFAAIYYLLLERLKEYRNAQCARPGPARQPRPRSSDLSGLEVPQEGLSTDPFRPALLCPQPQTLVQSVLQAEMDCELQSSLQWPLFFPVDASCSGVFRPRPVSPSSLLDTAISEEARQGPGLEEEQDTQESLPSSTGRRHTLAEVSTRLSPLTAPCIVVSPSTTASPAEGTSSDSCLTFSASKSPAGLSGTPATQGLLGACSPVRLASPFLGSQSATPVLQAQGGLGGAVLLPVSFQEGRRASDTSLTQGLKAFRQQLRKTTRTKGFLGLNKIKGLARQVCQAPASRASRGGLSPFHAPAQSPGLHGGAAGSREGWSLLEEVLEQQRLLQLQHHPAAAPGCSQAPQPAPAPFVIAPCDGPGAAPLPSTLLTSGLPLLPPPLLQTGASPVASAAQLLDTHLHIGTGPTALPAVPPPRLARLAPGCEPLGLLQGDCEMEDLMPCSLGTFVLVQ

One may read the inhibition as the drop in the measured response relative to a control, in per cent. With `NS(=O)(=O)c1ccc(Nc2cc(-c3cccc(O)c3)n[nH]2)cc1`, the inhibition was 6.24% in assay [1]; 0.14% in assay [2]; -1.99% in [3]; 3.73% in assay [4]; 12.8% in [5]; 6.63% in assay [6]. In addition, the inhibition in [7] is 6.34%; in assay [8], -0.06%; in assay [9], 1.3%; in assay [10], 0.62%; in assay [11], 1.32%; in assay [12], -2.75%. Further, the inhibition was -0.87% in [13]; 1.59% in assay [14]; 1.7% in [15]; 6.53% in assay [16]; 13.8% in [17]; 6.19% in assay [18]. Besides, the inhibition in assay [19] came to 16.4%; in assay [20] it was 4.83%.

As to `C[C@@H](Oc1cc(-n2cnc3ccc(OC[C@@H](O)CO)cc32)sc1C(N)=O)c1ccccc1Cl`, the inhibition in [1] was 4.76%; in assay [2] it was 0.26%; in [3] it was 1.99%; in assay [4], 0.98%; in assay [5], 4.08%; in assay [6], -2.13%. Also, the inhibition is -1.44% in assay [7]; 2.14% in [8]; 19.1% in assay [9]; -0.13% in [10]; 1.97% in assay [11]; 2.99% in [12]. In addition, the inhibition in [13] is 22.2%; in assay [14], -0.57%; in assay [15], -0.59%; in assay [16], -2.64%; in assay [17], 6.54%; in [18], 4.2%. Further, the inhibition in [19] amounted to 10.6%; in assay [20] it was 0.21%.

For `COc1cc(Nc2nccc(-c3cnn4ncccc34)n2)cc(OC)c1`, the inhibition in [1] was 20%; in [2], 0.79%; in [3], -0.31%; in [4] it was 7.9%; in [5] it was 39.2%; in [6], 2.69%. Also, the inhibition was 15.6% in [7]; 1.41% in [8]; 6.3% in assay [9]; 1.22% in assay [10]; 6.78% in [11]; 4.42% in assay [12]. Besides, the inhibition was 10.6% in [13]; 0.14% in [14]; 1.55% in [15]; 8.12% in assay [16]; 32.3% in [17]; 3.15% in assay [18]. Besides, the inhibition amounted to 39.1% in assay [19] and 3.49% in assay [20].

For `Cc1ccc(Nc2ccnc(Nc3cccc(C(N)=O)c3)n2)cc1O`, the inhibition in [1] turned out to be 3.99%; in assay [2], 0.66%; in assay [3] it was 0.18%; in [4], 1.96%; in assay [5], 10.4%; in assay [6] it was 4.75%. Further, the inhibition in assay [7] is 6.26%; in assay [8], 0.14%; in [9], 1.49%; in assay [10], -4.07%; in assay [11], -3.06%; in assay [12], 0.18%. Also, the inhibition in assay [13] was 1.91%; in assay [14] it was 1.13%; in assay [15], 1.29%; in assay [16] it was 29.8%; in [17], 80.2%; in [18] it was 13.1%. In addition, the values for the inhibition in [19] and in [20] were 53.5% and 2.74%, respectively.

Take `CN(C)CCCn1c(-c2nonc2N)nc2cnccc21`: the inhibition is 2.24% in assay [1]; -0.11% in [2]; -0.83% in assay [3]; 2.33% in assay [4]; 2.88% in assay [5]; 4.54% in assay [6]. Further, the inhibition in assay [7] was 2.43%; in [8], 2.81%; in assay [9], 18.9%; in [10], -0.04%; in [11], 0.24%; in [12], -0.78%. Moreover, the inhibition in [13] is 1.03%; in assay [14] it was 0.98%; in [15], -0.25%; in assay [16], 3.24%; in assay [17] it was 8.57%; in [18] it was -0.97%. Moreover, the inhibition stood at 5.74% in assay [19] and 1.24% in assay [20].

As to `COc1cc2ncn(-c3cc(OCc4ccccc4S(C)(=O)=O)c(C#N)s3)c2cc1OC`, the inhibition in assay [1] is 70.7%; in assay [2] it was 0.91%; in [3] it was 0.31%; in assay [4], 45.2%; in assay [5] it was 76.5%; in assay [6], 4.94%. Moreover, the inhibition in assay [7] was 10.9%; in assay [8] it was 0.71%; in [9] it was 0.97%; in [10] it was 0.9%; in assay [11] it was 1.39%; in assay [12], -0.4%. Besides, the inhibition in assay [13] is -0.82%; in [14], 0.7%; in assay [15] it was -0.19%; in assay [16] it was 16.1%; in assay [17], 61%; in [18], 21.9%. In addition, the inhibition turned out to be 69.4% in assay [19] and 64.9% in assay [20].

For `COc1cccc(-n2ncc3c(N/N=C/c4ccc(C)cc4)ncnc32)c1`, the inhibition in assay [1] is 6.23%; in [2], -0.93%; in assay [3], 0.57%; in [4] it was 2.43%; in assay [5], 10%; in assay [6] it was 5.73%. Also, the inhibition in [7] was 5.98%; in assay [8] it was 1.21%; in assay [9], 3.51%; in assay [10], -0.44%; in [11], 0.75%; in [12], 2.2%. In addition, the inhibition in [13] stood at 8.3%; in [14], 1.88%; in assay [15], 2.22%; in [16], 7.95%; in assay [17], 12.6%; in assay [18] it was 8.99%. Besides, the inhibition was 14.7% in [19] and 2.64% in [20].

Source of the values: ChEMBL document CHEMBL1961873, “Compounds: GSK PKIS; Assays: Nanosyn kinase panel” (2012).
